This is an account of results in PubChem BioAssay (NCATS).

Assay [1] addresses Peroxisome proliferator-activated receptor delta (Homo sapiens) (UniProt Q03181). Kind of assay: qHTS assay for small molecule agonists of peroxisome proliferator-activated receptor delta signaling (AID 588534).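 Also: 0% = DMSO basal wells and 100% = positive control agonist at 10 µM.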 An outline of the steps: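 Agonist-mode qHTS; reporter cells, 5 hrs 37 C pre-incubation; compound titration, 18 hrs 37 C; CCF4 dye, 2 hrs RT; fluorescence read. EC50/efficacy via Hill fit.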

Assay [2] is described as follows: qHTS for Inhibitors of the Functional Ribonucleoprotein Complex (vRNP) of Lassa (LASV) Arenavirus: LASV Primary Screen - GLuc reporter signal (AID 1347082; calls by dose curve; tested in HEK293 reporter line; also: series mostly up to about 57 µM; % is scaled to controls: 0 for no effect and ±100 for the full control effect; nearly all actives have a fitted effect of over 60% in size). Background: In qHTS, concentration-response curves come from the screen itself.
The nature of assay [3]: qHTS for Inhibitors of the Functional Ribonucleoprotein Complex (vRNP) of Lassa (LASV) Arenavirus: Viability assay - alamar blue signal for LASV Primary Screen (AID 1347083; calls by dose curve; tested in HEK293 reporter line; also: series mostly up to about 57 µM; % is scaled to controls: 0 for no effect and ±100 for the full control effect; nearly all actives have a fitted effect of over 80% in size).
Assay [4] in a line: qHTS for Inhibitors of the Functional Ribonucleoprotein Complex (vRNP) of Lymphocytic Choriomeningitis Arenaviruses (LCMV): Viability assay - alamar blue signal for LCMV Primary Screen (AID 1347085; calls by dose curve; tested in HEK293 reporter line; also: series mostly up to about 57 µM; % is scaled to controls: 0 for no effect and ±100 for the full control effect; nearly all actives have a fitted effect of over 80% in size).
Assay [5] deals with Nucleoprotein (Lymphocytic choriomeningitis virus (strain Armstrong)) (UniProt P09992). Kind of assay: qHTS for Inhibitors of the Functional Ribonucleoprotein Complex (vRNP) of Lymphocytic Choriomeningitis Arenaviruses (LCMV): LCMV Primary Screen - GLuc reporter signal (AID 1347086). Also: series mostly up to about 57 µM; % is scaled to controls: 0 for no effect and ±100 for the full control effect; nearly all actives have a fitted effect of over 70% in size.
Chain of Nucleoprotein (Lymphocytic choriomeningitis virus (strain Armstrong)) (P09992 whole entry, looked up): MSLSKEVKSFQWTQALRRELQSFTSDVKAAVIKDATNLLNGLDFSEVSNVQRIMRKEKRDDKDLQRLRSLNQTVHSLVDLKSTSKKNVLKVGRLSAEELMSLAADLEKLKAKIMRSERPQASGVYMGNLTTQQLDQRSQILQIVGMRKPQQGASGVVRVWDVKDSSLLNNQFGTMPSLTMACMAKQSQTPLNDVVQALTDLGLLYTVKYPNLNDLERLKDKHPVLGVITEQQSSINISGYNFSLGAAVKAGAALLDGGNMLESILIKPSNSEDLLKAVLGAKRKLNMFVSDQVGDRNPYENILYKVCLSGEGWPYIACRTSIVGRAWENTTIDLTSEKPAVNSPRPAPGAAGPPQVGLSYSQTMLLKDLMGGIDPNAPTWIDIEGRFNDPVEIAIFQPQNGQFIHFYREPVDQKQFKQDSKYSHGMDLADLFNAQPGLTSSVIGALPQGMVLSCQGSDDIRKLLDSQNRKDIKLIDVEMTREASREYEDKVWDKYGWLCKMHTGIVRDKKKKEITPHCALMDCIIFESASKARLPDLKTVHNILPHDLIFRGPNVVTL
Assay [6] has as its target Alpha-galactosidase (Coffea arabica) (UniProt Q42656). Kind of assay: Counterscreen for Glucocerebrosidase Inhibitors: qHTS Assay for Coffee Bean alpha-Galactosidase at pH 4.5 (AID 957; active = well fitted curve in the direction sought with a large enough effect; an effect the other way counts as inactive or inconclusive;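 also: series mostly up to about 77 µM; plate controls were enzyme alone for no effect and no enzyme for full effect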). An outline of the steps:
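Enzyme is added first (2 nM final), then compounds titrated from 0.7 nM to 77 uM, then 80 uM 4-methylumbelliferyl alpha-D-galactopyranoside; after 20 min at room temperature a pH 10 NaOH/glycine stop precedes fluorescence reading at 365/440 nm.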
A general note: A counterscreen serves to expose hits that act by an unwanted route or on another target.

For assay [7] the target is unchanged. Kind of assay: Counterscreen for Glucocerebrosidase Inhibitors: qHTS Assay for Coffee Bean alpha-Galactosidase at pH 5.9 (AID 998; active = well fitted curve in the direction sought with a large enough effect; an effect the other way counts as inactive or inconclusive;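 also: plate controls were uninhibited enzyme for no effect and no-enzyme basal signal for full effect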). An outline of the steps:
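In 50 mM citric acid pH 5.9 with 0.005% Tween-20, coffee bean enzyme hydrolyses 80 uM 4-MU alpha-D-galactopyranoside over 20 min at RT. Activity is normalized to controls; AC50 comes from Hill-modelled concentration-response data.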

The nature of assay [8]: Inducers of the Endoplasmic Reticulum Stress Response (ERSR) in human glioma: Validation (AID 504836; active = well fitted curve in the direction sought with a large enough effect; an effect the other way counts as inactive or inconclusive; also: 0% is about no effect). The method, boiled down: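 Stably transfected U87-MG human glioma cells carrying a GRP78-based luminescent sensor were seeded at 1000 cells/well, pin-dosed with compounds and incubated 16 h. Luciferase reagent was then added, and end-point luminescence was read after 10 min at room temperature.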

The target of assay [9] is Cytochrome P450 3A4 (Homo sapiens) (UniProt P08684). Kind of assay: qHTS Assay for Inhibitors and Substrates of Cytochrome P450 3A4 (AID 884; active = well fitted curve in the direction sought with a large enough effect; an effect the other way counts as inactive or inconclusive; also: potency is read from the fitted curve at half-maximal effect; nearly all actives have a fitted effect of over 50% in size). The method, boiled down: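 Luminescent readout of luciferin produced by CYP3A4 (20 nM) dealkylation of Luciferin-PPXE, 25 uM (its KM). NADPH-driven reaction ran 60 min at RT after 10 min compound preincubation; data scaled to 57 uM ketoconazole as 100% inhibition.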
Chain of Cytochrome P450 3A4 (Homo sapiens) (P08684 whole entry, looked up): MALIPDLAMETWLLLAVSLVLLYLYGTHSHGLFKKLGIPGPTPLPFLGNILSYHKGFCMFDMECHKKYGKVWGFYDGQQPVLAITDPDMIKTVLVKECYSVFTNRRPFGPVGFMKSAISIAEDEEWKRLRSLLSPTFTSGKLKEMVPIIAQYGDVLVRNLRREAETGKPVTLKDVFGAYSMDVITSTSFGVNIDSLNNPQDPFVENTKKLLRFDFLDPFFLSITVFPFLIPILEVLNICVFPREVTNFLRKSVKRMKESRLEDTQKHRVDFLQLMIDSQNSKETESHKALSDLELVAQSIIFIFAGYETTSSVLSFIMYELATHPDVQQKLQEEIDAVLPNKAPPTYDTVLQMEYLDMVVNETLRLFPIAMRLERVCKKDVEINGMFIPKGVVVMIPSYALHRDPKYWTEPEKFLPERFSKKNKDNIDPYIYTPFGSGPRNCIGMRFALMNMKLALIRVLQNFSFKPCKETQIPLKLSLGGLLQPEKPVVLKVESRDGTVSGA

For assay [10] the target is unchanged. Nature of the assay: qHTS Assay for Activators of Cytochrome P450 3A4 (AID 885; active = well fitted curve in the direction sought with a large enough effect; an effect the other way counts as inactive or inconclusive; also: nearly all actives have a fitted effect of over 65% in size). The method, boiled down: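 Human CYP3A4 dealkylates Luciferin-PPXE to luciferin, which luciferase detection converts to light. Substrate was at its KM (25uM), buffer 200mM KPO4, reaction 60 min at RT.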
In assay [11] the target is Bile acid receptor (Homo sapiens) (UniProt Q96RI1). Nature of the assay: qHTS assay for small molecule agonists of farnesoid X receptor signaling (AID 588527).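 Also: series mostly up to about 77 µM; 0% = vehicle basal and 100% = reference agonist.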 The settings on record: HEK293T FXR-UAS-bla, beta-lactamase ratio, 16 h; activation: hits give high values. An outline of the steps: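 FXR-UAS-bla HEK293T cells (10% dialyzed FBS) preincubated 5-7 h at 37 C, then compounds at up to 92 uM for 16 h at 37 C. CCF4 beta-lactamase read-out after 2 h RT. Normalized to chenodeoxycholic acid (100 uM) and DMSO; Hill fit gave EC50 and efficacy.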
Chain of Bile acid receptor (Homo sapiens) (Q96RI1 whole entry, looked up): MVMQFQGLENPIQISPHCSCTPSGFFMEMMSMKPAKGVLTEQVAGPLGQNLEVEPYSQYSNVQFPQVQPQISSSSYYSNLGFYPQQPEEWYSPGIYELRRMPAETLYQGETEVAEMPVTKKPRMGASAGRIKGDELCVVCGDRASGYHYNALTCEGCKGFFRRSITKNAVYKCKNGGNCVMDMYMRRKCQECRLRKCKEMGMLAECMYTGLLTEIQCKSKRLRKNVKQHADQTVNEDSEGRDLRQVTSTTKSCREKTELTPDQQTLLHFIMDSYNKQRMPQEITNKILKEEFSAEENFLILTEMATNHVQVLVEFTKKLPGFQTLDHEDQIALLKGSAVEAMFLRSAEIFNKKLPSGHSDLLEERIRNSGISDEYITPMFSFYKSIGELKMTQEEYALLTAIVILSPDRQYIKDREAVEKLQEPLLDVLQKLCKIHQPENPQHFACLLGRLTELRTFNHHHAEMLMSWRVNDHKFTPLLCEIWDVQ

Assay [12] is described as follows: qHTS assay for small molecule agonists of the antioxidant response element (ARE) signaling pathway (AID 651741; active = well fitted activation curve with a large enough effect in the signal ratio; the % refers to the signal ratio; also: % of control where 0% means no effect). An outline of the steps:
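Reporter: beta-lactamase under ARE, stably in HepG2. Exposure: 16 h, 37 C, compounds delivered in DMSO by pin tool after 5 h cell preincubation. Readout: FRET substrate fluorescence after 2 h at RT.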

“And” between values parts separate entries of the source, which are not always exact repeats. Equal entries are not always repeated. Unmarked numbers belong to inactive results. Results filed as inconclusive are left out. The source made the active and inactive calls. Unless noted, calls follow the shape of the full dose curve.

Chain of Alpha-galactosidase (Coffea arabica) (Q42656 whole entry, looked up): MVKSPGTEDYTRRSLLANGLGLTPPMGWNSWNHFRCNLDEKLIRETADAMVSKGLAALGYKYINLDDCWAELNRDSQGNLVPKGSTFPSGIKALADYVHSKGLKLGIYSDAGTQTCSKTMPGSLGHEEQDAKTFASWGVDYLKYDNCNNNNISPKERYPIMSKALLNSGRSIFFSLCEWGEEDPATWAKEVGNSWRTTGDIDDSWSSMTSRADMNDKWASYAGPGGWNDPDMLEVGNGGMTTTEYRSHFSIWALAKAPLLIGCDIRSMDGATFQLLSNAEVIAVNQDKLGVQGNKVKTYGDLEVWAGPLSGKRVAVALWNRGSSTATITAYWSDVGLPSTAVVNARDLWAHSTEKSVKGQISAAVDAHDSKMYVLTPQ
Chain of Peroxisome proliferator-activated receptor delta (Homo sapiens) (Q03181 whole entry, looked up): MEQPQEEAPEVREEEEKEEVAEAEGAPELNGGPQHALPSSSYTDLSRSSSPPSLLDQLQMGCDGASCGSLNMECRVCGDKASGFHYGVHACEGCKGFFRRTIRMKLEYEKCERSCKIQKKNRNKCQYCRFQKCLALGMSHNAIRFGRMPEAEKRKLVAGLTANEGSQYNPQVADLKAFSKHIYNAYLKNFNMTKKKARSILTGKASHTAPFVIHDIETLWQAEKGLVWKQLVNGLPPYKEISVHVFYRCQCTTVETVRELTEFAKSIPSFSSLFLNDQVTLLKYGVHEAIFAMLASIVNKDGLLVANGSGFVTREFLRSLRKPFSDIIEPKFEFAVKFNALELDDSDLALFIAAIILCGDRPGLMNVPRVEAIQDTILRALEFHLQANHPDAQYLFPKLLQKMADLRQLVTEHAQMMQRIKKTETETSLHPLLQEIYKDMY

On to `C1CCC2(CCCCO2)OC1`, for which the Potency entry in [1], in [2], in assay [3], in assay [4] and in assay [5] was “inactive” in each case.

On to `CCN1C(=O)C=CC1=O`, for which the call in [6], in assay [7] and in assay [8] was inactive. Besides, the Potency entry in assay [2], in [3], in [4] and in assay [5] was “inactive” in each case.

Regarding `C=CCOC(=O)c1ccccc1C(=O)OCC=C`, in [9], the Potency was 5.01 µM (active). Further, the Potency entry in assay [10], in assay [12], in assay [2], in [3], in [4] and in assay [5] was “inactive” in each case. The activation in assay [11] is -3.26% and 2.9%.

`O=c1c2ccccc2nc2n1CCc1c-2[nH]c2ccccc12`: the outcome in assay [6], in [7] and in assay [8] was inactive. For the same compound, the Potency result in [2], in [3], in [4] and in [5] was “inactive” each time.

For the compound `CC(=O)/C=C/C1C(C)=CCCC1(C)C` (stereo not drawn), the activation in assay [11] is 2.64%. Moreover, the Potency entry in assay [1], in [2], in assay [3], in assay [4] and in [5] was “inactive” each time.
